According to PubChem BioAssay (Tox21):
Records with an inconclusive call do not appear. Activity calls are given as the source filed them. Unless noted, calls follow the shape of the dose curve; as a rule, active = well fitted curve in the direction sought with a large enough effect in the repeat runs; inconclusive = weak or mixed curves; inactive = no such curve, though single readings can be large; an effect the other way counts as inactive or inconclusive.

Legend:
[1] = qHTS assay for small molecule agonists of the p53 signaling pathway - cell viability (AID 651633; calls by dose curve; also: nearly all actives have a fitted effect of over 30% in size; also: potency is read from the fitted curve at half-maximal effect)
Outline: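 Viability counter-read: CellTiter-Glo luminescence (30 min, room temperature) in the same p53RE-bla plates. These plates had been exposed to compounds for 16 h at 37 C.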

[2] = qHTS assay for small molecules that induce genotoxicity in human embryonic kidney cells expressing luciferase-tagged ATAD5 - cell viability (AID 651634; calls by dose curve; also: nearly all actives have a fitted effect of over 25% in size)
Outline: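 After 15.5 hr incubation with compound at 37C, 5% CO2, HEK293T ATAD5-luciferase cells received CellTiter-Fluor reagent; fluorescence intensity was quantified following 30 min at 37C.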

[3] = qHTS assay for small molecule disruptors of the mitochondrial membrane potential - cell viability (AID 720634; calls by dose curve;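 also: human HepG2 liver cancer cells; series mostly up to about 83 µM; nearly all actives have a fitted effect of over 20% in size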)
Outline: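 ATP-based luminescent viability readout (CellTiter-Glo, 30 min, room temperature) in HepG2 cells multiplexed with the m-MPI membrane potential dye; compound exposure lasted 1 hr at 37 C.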

[4] = qHTS assay to test for compound auto fluorescence at 590 nm (red) in HepG2 cells (AID 720674)
Outline: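 We screened compounds on adherent HepG2 cells, incubating them for an hour at 37 C in 5% CO2 before reading emission at 590 nm under 540 nm excitation; values reflect equivalence to Rose Bengal sodium fluorescence.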

[5] = qHTS assay to test for compound auto fluorescence at 535 nm (green) in HepG2 cells (AID 720675)
[6] = qHTS assay to test for compound auto fluorescence at 460 nm (blue) in HEK293 cells (AID 720678)
Outline: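 HEK293 cells (2,000 per well, medium with 10% dialyzed FBS) attached for 4-5 hr at 37C, then received compound and stood overnight at 37C, 5% CO2. Blue fluorescence was read at Ex/Em 405/460 nm and expressed relative to triamterene.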

[7] = qHTS assay to test for compound auto fluorescence at 590 nm (red) in HEK293 cells (AID 720679)
Outline: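 HEK293 cells (2,000/well, medium with 10% dialyzed FBS) attached for 4-5 hr at 37C, received 23 nL compound and were incubated overnight at 37C, 5% CO2. Red fluorescence was then read at 540/590nm Ex/Em, referenced to Rose Bengal sodium.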

[8] = qHTS assay to test for compound auto fluorescence at 535 nm (green) in HEK293 cells (AID 720680)
[9] = qHTS assay to test for compound auto fluorescence at 460 nm (blue) in HEK293 cell free culture (AID 720681)
Outline: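 Blue fluorescence (Ex 405/Em 460 nm, triamterene-equivalent) was read immediately after pin transfer of compound or DMSO into medium (DMEM, 10% FBS) without cells.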

[10] = qHTS assay to test for compound auto fluorescence at 535 nm (green) in HEK293 cell free culture (AID 720682)
Outline: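 Read-out: 485/535 nm fluorescence intensity, calibrated against fluorescein. Medium only (DMEM + 10% FBS, no cells); test compound or DMSO vehicle added by pintool before plate reading.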

[11] = qHTS assay to test for compound auto fluorescence at 590 nm (red) in HEK293 cell free culture (AID 720683)
Outline: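 Red-channel autofluorescence of compounds in culture medium (DMEM, 10% FBS), no cells, measured at 540/590 nm. Rose Bengal sodium is the reference fluorophore for equivalence.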

[12] = qHTS assay to test for compound auto fluorescence at 460 nm (blue) in HepG2 cell free culture (AID 720685)
Outline: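 Cell-free plates of MEM plus 10% FBS received 23 nL compound or DMSO vehicle; blue-channel (405/460 nm) intensity scored against triamterene as reference fluorophore.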

[13] = qHTS assay to test for compound auto fluorescence at 535 nm (green) in HepG2 cell free culture (AID 720686)
[14] = qHTS assay to test for compound auto fluorescence at 460 nm (blue) in HepG2 cells (AID 720687)
Outline: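 Blue-channel autofluorescence (Ex/Em 405/460 nm, triamterene-equivalent) was measured after 1 hr compound exposure at 37 C, 5% CO2. Cells were HepG2, plated overnight at 37 C in MEM plus 10% FBS.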

[15] = qHTS assay to test for compound auto fluorescence at 590 nm (red) in HepG2 cell free culture (AID 720684)
Outline: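 Cell-free; medium MEM + 10% FBS; compound or DMSO added by pintool; read Ex 540/Em 590 nm; Rose Bengal sodium as red reference fluorophore.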

[16] = biological target: Glucocorticoid receptor (Homo sapiens) (UniProt P04150); assay: qHTS assay to identify small molecule agonists of the glucocorticoid receptor (GR) signaling pathway (AID 720691; active = well fitted activation curve with a large enough effect in the signal ratio in the repeat runs, not every such curve was filed as active; the % refers to the signal ratio)
Sequence of Glucocorticoid receptor (Homo sapiens) (P04150 whole entry, looked up): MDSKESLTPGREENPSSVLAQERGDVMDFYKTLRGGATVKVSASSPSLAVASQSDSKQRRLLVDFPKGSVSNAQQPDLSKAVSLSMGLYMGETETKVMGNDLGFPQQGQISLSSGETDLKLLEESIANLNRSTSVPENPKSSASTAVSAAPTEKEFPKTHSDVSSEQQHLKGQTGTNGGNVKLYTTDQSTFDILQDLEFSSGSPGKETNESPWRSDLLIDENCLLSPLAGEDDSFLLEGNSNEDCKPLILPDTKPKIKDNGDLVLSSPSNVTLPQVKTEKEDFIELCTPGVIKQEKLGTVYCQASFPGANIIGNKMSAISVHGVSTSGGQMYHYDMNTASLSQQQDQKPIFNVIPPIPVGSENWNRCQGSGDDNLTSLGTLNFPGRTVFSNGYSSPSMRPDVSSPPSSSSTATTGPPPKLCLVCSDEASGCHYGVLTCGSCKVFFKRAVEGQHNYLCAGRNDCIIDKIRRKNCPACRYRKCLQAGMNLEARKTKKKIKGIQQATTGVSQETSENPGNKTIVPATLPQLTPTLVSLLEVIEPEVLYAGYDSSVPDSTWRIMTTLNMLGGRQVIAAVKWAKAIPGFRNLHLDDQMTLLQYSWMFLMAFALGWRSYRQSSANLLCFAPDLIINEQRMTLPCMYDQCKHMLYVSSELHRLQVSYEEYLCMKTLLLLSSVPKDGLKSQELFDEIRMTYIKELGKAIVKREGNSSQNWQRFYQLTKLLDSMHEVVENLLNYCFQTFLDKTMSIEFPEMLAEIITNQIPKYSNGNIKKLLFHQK
Outline: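 Cells: GR-bla HeLa, endogenous GR with stably integrated GRE-beta-lactamase reporter. Treatment 18 h, 37 C, compounds delivered in DMSO. Detection via LiveBLAzer B/G FRET substrate, 2 h RT, fluorescence intensity.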

[17] = qHTS assay for small molecule disruptors of the mitochondrial membrane potential (AID 720635); also: potency is read from the fitted curve at half-maximal effect
Outline: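 Mitochondrial membrane potential tracked with Mito-MPS dye, red aggregates (ex 540/em 590 nm) against green monomers (ex 490/em 535 nm). Compound treatment 1 hr at 37C, dye 30 min in HepG2.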

[18] = biological target: Glucocorticoid receptor (Homo sapiens) (UniProt P04150); assay: qHTS assay to identify small molecule antagonists of the glucocorticoid receptor (GR) signaling pathway (AID 720692; active = well fitted inhibition curve with a large enough effect in the signal ratio in the repeat runs, not every such curve was filed as active; the % refers to the signal ratio)
Outline: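 Quantitative HTS in antagonist format: HeLa cells expressing endogenous GR and a stably integrated GRE-bla reporter, stimulated with 5 nM dexamethasone (final) alongside test compounds for 18 h.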

[19] = qHTS assay for small molecules that induce genotoxicity in human embryonic kidney cells expressing luciferase-tagged ATAD5 (AID 651632); also: nearly all actives have a fitted effect of over 15% in size
Outline: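 Quantitative HTS in HEK293T expressing luciferase-tagged ATAD5, whose levels rise upon DNA damage. Exposure ran 16 hr at 37C and 5% CO2, with luminescence read 30 min after Amplite addition at room temperature.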
% is scaled to controls: 0 for no effect and ±100 for the full control effect.

CC(C)(c1ccccc1)c1ccccc1
inactive: Potency [1] | Potency [2] | Potency [3] | outcome [4] | outcome [5] | Potency [6] | outcome [7] | outcome [8] | Potency [9] | outcome [10] | outcome [11] | Potency [12] | outcome [13] | Potency [14]

CC(=O)N/N=C/c1ccc([N+](=O)[O-])o1
inactive: Potency [2] | Potency [3] | outcome [4] | outcome [5] | Potency [6] | outcome [7] | outcome [8] | Potency [9] | outcome [10] | outcome [11] | outcome [15] | Potency [12] | outcome [13] | Potency [14] | Potency [16]

N#CCCN(CCO)CCO
inactive: Potency [1] | Potency [3] | Potency [17] | outcome [4] | outcome [5] | Potency [6] | outcome [7] | outcome [8] | Potency [9] | outcome [10] | outcome [11] | outcome [15] | Potency [12] | Potency [14] | Potency [16] | Potency [18]

CCOC(=O)OC(C)OC(=O)[C@@H]1N2C(=O)[C@@H](NC(=O)[C@H](N)c3ccccc3)[C@H]2SC1(C)C (some centres undefined)
inactive: Potency [19] | Potency [3] | fluorescence, relative to Rose Bengal [4] -0.696% [at 18.6 µM] | fluorescence, % of fluorescein control [5] 0.0265% [at 18.6 µM] | fluorescence, % of triamterene [6] 0.659% [at 18.6 µM] | fluorescence, % of fluorescent control [7] 0.375% [at 18.6 µM] | fluorescence, % of fluorescein [8] 0.0714% [at 18.6 µM] | fluorescence, % of fluorescent control [9] 0.602% [at 18.6 µM] | activity change [10] -0.0186% [at 18.6 µM] | fluorescence, % of fluorescent control [11] -0.265% [at 18.6 µM] | fluorescence, % of Rose Bengal [15] 0.701% [at 18.6 µM] | fluorescence, % of fluorescent control [12] 0.443% [at 18.6 µM] | fluorescence, % of fluorescein control [13] 0.112% [at 18.6 µM] | fluorescence, % of fluorescent control [14] 0.278% [at 18.6 µM]

Nc1nc2ccc([N+](=O)[O-])cc2s1
inactive: Potency [19] | Potency [3] | outcome [4] | outcome [5] | Potency [6] | outcome [7] | outcome [8] | Potency [9] | outcome [10] | outcome [11] | Potency [12] | Potency [14]
active: Potency [17] 4.33 µM

O=C1c2ccccc2C(=O)C1c1nc2ccccc2c(Br)c1O
inactive: Potency [1] | Potency [2] | Potency [3] | outcome [4] | outcome [5] | Potency [6] | outcome [7] | outcome [8] | Potency [9] | outcome [10] | outcome [11] | outcome [15] | Potency [12] | Potency [14] | Potency [16] | Potency [18]
active: Potency [17] 21.7 µM

CN1C(=O)c2ccccc2C1=O
inactive: Potency [1] | Potency [2] | Potency [3] | outcome [4] | outcome [5] | Potency [6] | outcome [7] | outcome [8] | Potency [9] | outcome [10] | outcome [11] | outcome [15] | Potency [12] | outcome [13] | Potency [14] | Potency [16]

Cc1cccc(O)c1N
inactive: Potency [1] | Potency [3] | outcome [4] | outcome [5] | Potency [6] | outcome [7] | outcome [8] | Potency [9] | outcome [10] | outcome [11] | outcome [15] | Potency [12] | outcome [13] | Potency [14] | Potency [16]

O=C(CCCN1CC=C(n2c(=O)[nH]c3ccccc32)CC1)c1ccc(F)cc1
inactive: Potency [2] | Potency [3] | Potency [17] | outcome [4] | outcome [5] | Potency [6] | outcome [7] | outcome [8] | Potency [9] | outcome [10] | outcome [11] | outcome [15] | Potency [12] | outcome [13] | Potency [14] | Potency [16] | Potency [18]

CC1(C)[C@H](C(=O)O)N2C(=O)C[C@H]2S1(=O)=O
inactive: Potency [3] | Potency [17] | outcome [4] | outcome [5] | outcome [7] | outcome [8] | Potency [9] | outcome [10] | outcome [11] | outcome [15] | Potency [12]

Oc1c(I)cc(I)c2cccnc12
inactive: Potency [2] | Potency [3] | outcome [4] | outcome [5] | outcome [7] | outcome [8] | Potency [9] | outcome [10] | outcome [11] | outcome [15] | Potency [12] | outcome [13]
active: Potency [1] 10.6 µM

c1ccc2sc(SN(C3CCCCC3)C3CCCCC3)nc2c1
inactive: Potency [19] | Potency [2] | outcome [4] | outcome [5] | outcome [7] | outcome [8] | Potency [9] | outcome [10] | outcome [11] | outcome [15] | Potency [12] | outcome [13] | Potency [14]
